Compound activity as filed in PubChem BioAssay.
An excerpt weighted towards active compounds, which were near 3.5% of everything screened.
GPR151 activ: human GPR151 activation; Q8TDV0; PathHunter beta-arrestin GPR151 cells, luminescence; activation, % at 11.2 µM; 650,000 tested, 1% active; AID 1508602; in the data active = activation above about 4.9%;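 also: 0% = median of compound wells and 100% = cells with positive control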
Target sequence (Q8TDV0 whole entry, looked up): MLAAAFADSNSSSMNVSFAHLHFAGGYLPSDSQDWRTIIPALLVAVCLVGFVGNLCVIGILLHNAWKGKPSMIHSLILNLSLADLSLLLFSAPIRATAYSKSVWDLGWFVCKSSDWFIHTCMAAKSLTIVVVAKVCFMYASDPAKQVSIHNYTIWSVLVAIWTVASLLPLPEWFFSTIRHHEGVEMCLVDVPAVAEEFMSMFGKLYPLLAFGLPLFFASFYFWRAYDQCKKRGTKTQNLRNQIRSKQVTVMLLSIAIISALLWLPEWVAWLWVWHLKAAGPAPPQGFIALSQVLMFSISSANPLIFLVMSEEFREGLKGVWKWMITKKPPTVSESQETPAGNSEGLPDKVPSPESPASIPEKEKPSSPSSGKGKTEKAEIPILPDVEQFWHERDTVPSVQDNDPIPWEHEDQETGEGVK
MITF primary: blocks human microphthalmia-associated transcription factor; inhibition, % at 2.6 µM; 650,000 tested, 0.91% active; O75030; AID 1259374; AlphaScreen MITF homodimerization, bead proximity signal; in the data active = inhibition above about 50%;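 also: 0% = vehicle wells with protein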
FBW7 activator: human FBW7 E3 ligase activation, primary screen | AlphaScreen FBW7–phospho-cyclin E peptide binding, activator screen | 650,000 tested, 0.13% active | Q969H0 | normalized activity (activation), % at 26.1 µM; in the data active = normalized activity above about 1.9%;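 also: purified mutant Fbw7 with reduced substrate affinity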
TEAD-YAP block: TEAD-YAP interaction inhibition; 640,000 tested, 1.4% active; HEK-TIYL cells, TEAD-Gal4/YAP UAS-luciferase luminescence; inhibition, % at 9.12 µM; in the data active = inhibition above about 32%;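 also: 0% = median of test compound wells and 100% = reference inhibitor wells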
* hit, by the source's call.

SMILES	GPR151 activ	MITF primary	FBW7 activator	TEAD-YAP block
COc1cccc(C(=O)/C=C/Nc2ccc(F)cc2F)c1	-4	9	0	71*
CC[C@@H]1NC(=O)[C@@H]2C[C@H](NC(=O)c3cccc4ccccc34)CN2C1=O	0	11	0	5
O=C(Nc1nc(CCC(=O)N2CCCCCC2)cs1)NC1CCCCC1	2	-2	0	41*
Cc1ccc(-c2cccc3cnc(Nc4ccc(-n5cnc(C)n5)cc4)nc23)cn1	-2	13	1	61*
CCOC(=O)C(=N/O)/C(C)=N/NC(=O)c1cc(OC)c(OC)c(OC)c1	0	-1	0	41*
O=C1NC2(CCN(S(=O)(=O)c3cccs3)CC2)Oc2ccccc21	-1	12	2.0*	16
O=C(Nc1ccc(-c2nc3cccnc3s2)cc1)c1ccc(Cl)cc1Cl	-2	-22	0	-28
CCn1cc(C(=O)N2CCN(Cc3nc(-c4ccc(F)cc4)cs3)CC2)c(=O)c2ccc(C)nc21	-1	10	0	61*
O=C(Nc1ccc([N+](=O)[O-])cc1)/C(Cl)=C/c1ccccc1	0	10	0	-29
CCNc1nc(Nc2ccc3c(c2)OCO3)c2[nH]cnc2n1	-1	-2	0	1
CSC1=NSC2=NC(=O)/C(=C\c3ccc([N+](=O)[O-])o3)C(=N)N12	0	85*	-1	-12
O=C1CCCN1CCCNc1nc(-c2ccc(N3CCOCC3)nc2)nc2c1ncn2Cc1ccc(C(F)(F)F)cc1	2	-10	0	-2
CNC(=O)c1c(NC(=O)c2ccccc2F)sc2c1CCCC2	-1	2	0	-5
NC(=O)c1cc2ccccc2o/c1=N\NC(=O)c1ccccc1Nc1ccccc1	-1	17	1	9
Nc1nc2ccc(Cc3nc4ccccc4o3)cc2s1	1	-17	0	-54
COc1cc(OC)c(-c2c3cc(O)c(=O)cc-3oc3cc(O)c(O)cc23)cc1OC	-1	110*	0	8
COc1ccc(C(=O)COc2cccc3c(=O)n(C)ccc23)cc1	3	-3	0	48*
O=C(Nc1ccc(O)cc1)c1scc2c1CCCC2	-2	0	0	68*
CCOc1ccc(N2CSC3=C(C#N)C(c4ccco4)CC(=O)N3C2)cc1 (stereo unspecified)	1	69*	0	-11
Fc1ccc(-c2cn[nH]c2C2CCCN(Cc3ccco3)C2)cc1 (stereo unspecified)	1	12	0	5
COc1ccccc1/C=C/C(=O)c1c(C)cc(C)[nH]c1=O	-1	-2	0	37*
Cc1ccc(-c2nnc(SCC(=O)N3CCCCC3C)o2)cc1C (stereo unspecified)	0	14	1	-8
CC(C)(C)c1cc(C(=O)Oc2cccc3cccnc23)cc(C(C)(C)C)c1	-2	6	0	3
CC(C)(C)c1nc2scc(-c3ccc(Br)cc3)c2c(=O)o1	0	9	0	34*
CCOc1ccc(NC(=O)CSc2nnnn2Cc2ccccc2)cc1	1	-3	0	24
SMILES	GPR151 activ	MITF primary	FBW7 activator	TEAD-YAP block
O=C(O)c1ccc(Oc2ccc(N3C(=O)c4ccc(Oc5ccc([N+](=O)[O-])cc5)cc4C3=O)cc2)cc1	1	1	0	-5
CCOC(=O)NC(Nc1sc2c(c1C(=O)OCC)CCN(C)C2)(C(=O)OCC)C(F)(F)F (stereo unspecified)	0	-3	0	2
O=c1nc(N/N=C/c2ccc(Cl)cc2Cl)cn[nH]1	-7	7	0	67*
COc1cc(OC)cc(C(=O)NCc2ccc(C(C)(C)C)cc2)c1	0	12	0	43*
Cc1nn(C)c(C)c1-c1cc(Nc2ccc(Oc3ccccc3)cc2)nc(N)n1	-1	40	0	54*
O=c1[nH]c(/C=C\c2ccc(O)c(O)c2)nc(O)c1[N+](=O)[O-]	-1	85*	1	2
Cc1ccc2nc3sc(C(=O)Nc4c(C)[nH]c(=O)[nH]c4=O)c(N)c3cc2c1	1	0	0	0
CCOC(=O)C1=C(C)NC2=C(C(=O)CC(c3ccccc3)C2)C1c1ccsc1 (stereo unspecified)	-1	-4	0	44*
COc1ccc(C(=O)NC(=S)Nc2ccc([N+](=O)[O-])cc2)cc1OC	0	0	0	7
COc1ccc(-c2csc(N/N=C/c3cccc(OC)c3)n2)cc1	-1	22	1	4
c1ccc(OCCNc2nc(-c3ccc4[nH]ccc4c3)nc3nc[nH]c23)cc1	-2	13	0	-10
N#Cc1cc2cc3c(cc2nc1SCC(=O)NCc1cccs1)OCCO3	-1	7	1	46*
COc1cc(Nc2nc(-c3cccc(C(C)=O)c3)nc3nc[nH]c23)cc(OC)c1OC	0	10	1.9*	30
COC(=O)C1=CN(CC2CCCO2)C=C(C(=O)OC)C1c1cccc(Oc2ccccc2)c1 (stereo unspecified)	0	-16	2.4*	-24
COc1ccccc1-c1cc(C(=O)Nc2cc(OC)c(OC)c(OC)c2)no1	0	24	0	46*
CC(C)S(=O)(=O)N1CC[C@@H]2[C@H](CCCN2C(=O)[C@@H]2C[C@@H]3C=C[C@H]2C3)C1	-2	-5	0	-3
O=C(Nc1nnc(C23CC4CC(CC(C4)C2)C3)s1)c1ccccc1	0	13	0	42*
OC(c1cn2cc(-c3ccccc3)nc2s1)(C(F)(F)F)C(F)(F)F	-8	-4	0	55*
NC(=O)c1c(NC(=O)CCSc2ccccc2)sc2c1CCCC2	-1	6	0	-57
CCOc1ccccc1NC(=O)C(C)N(c1ccc(Cl)cc1)S(C)(=O)=O (stereo unspecified)	-1	3	0	6
COc1cc(C(=O)Nc2ccc(I)cc2)cc(OC)c1OC	0	-13	0	35*
Cc1cc(NC(=O)CSc2nc3ccccc3c3nc(CCN4CCCCC4)nn23)n[nH]1	-1	15	1	58*
CC(C)OC(=O)CSc1ccc([N+](=O)[O-])cc1[N+](=O)[O-]	-1	9	0	-1
Cc1ccc(OCC(=O)Nc2nccs2)c(C)c1	-8	5	0	93*
Cc1ccc(NC(=O)COc2cc(C)ccc2C(C)C)c(Br)c1	0	-7	0	6
SMILES	GPR151 activ	MITF primary	FBW7 activator	TEAD-YAP block
Cc1ccc(/C(O)=C2/C(=O)C(=O)N(CCCn3ccnc3)C2c2ccncc2)cc1 (stereo unspecified)	-2	-3	0	-39
COc1ccc(/C=C2\C=C(c3ccccc3)N(c3ccccc3Cl)C2=O)cc1Br	3	8	0	8
COc1c(Br)cc(/C=C2/SC(N)=NC2=O)cc1Br	1	-2	0	0
COC(=O)C1=C(C)NC(=O)/C1=C\c1cc(C)n(-c2cc(Cl)cc(Cl)c2)c1C	-1	-6	0	-10
CC(C)(C)c1ccc(C(=O)NC(=S)Nc2ccc(S(N)(=O)=O)cc2)cc1	0	11	0	-5
CC(=O)OC12CO[C@@H]1C[C@H](O)[C@@]1(C)C(=O)[C@H](O)C3=C(C)[C@@H](OC(=O)[C@H](O)[C@@H](NC(=O)OC(C)(C)C)c4ccccc4)CC(O)([C@@H](OC(=O)c4ccccc4)[C@H]21)C3(C)C (stereo partly specified)	-2	8	0	51*
COc1ccc2c(c1)CC(c1nc3c(OCCN(C)C)cc(-c4cn[nH]c4)cc3s1)CO2 (stereo unspecified)	1	47	-1	73*
CCOc1cccc(C2CC(c3cccc(OC)c3)=NC(C(C)C)N2)c1O (stereo unspecified)	0	3	0	36*
Cc1ncn(-c2ccc(Nc3ncc4cccc(-c5cnn(CC6CC6)c5)c4n3)cc2)n1	0	11	0	49*
